This passage reports inhibition results from PubChem BioAssay AID743201 (The Scripps Research Institute Molecular Screening Center, 2013).

Hit rate of the full screen: of about 1,500 compounds, about 420 (28%) were called active. Cut-off read from the data, not from the text of the source: active = inhibition above about 9.5%; inactive = the rest. These entries were drawn from the full list.

The nature of this assay: cytotoxicity in LD9 cells, cytotoxicity control for cell surface PrPc inhibitor project, cell-based, luminescence, high throughput (AID 743201). The note with it: luminescence viability, at 13.8 µM, hits give high values.
`CC(=O)Nc1cccc(OCC(=O)/C=C2\N(C)c3ccccc3C2(C)C)c1`: the inhibition – broadly, the drop in the measured response relative to a control, in per cent – was 13.8% (active).
The result for `Cc1cc2cc(CNC(=O)c3ccc(S(=O)(=O)N4CCOCC4)cc3)ccc2[nH]1` reads -3.01% (inactive); that for `O=C(NC(Nc1nc2ccc([N+](=O)[O-])cc2s1)(C(F)(F)F)C(F)(F)F)c1ccccc1`, 60.2% (active); that for `CC(=O)c1nc(N2C(=O)C3CC=C(C)CC3C2=O)sc1C` (stereo not drawn), -5.65% (inactive).
The result for `CN1/C(=C\C(=O)c2oc3ccccc3c2N)C(C)(C)c2ccccc21` reads 7.55% (inactive).
The result for `COc1ccc(OC)c(NC(=O)c2cc(-c3cc(F)ccc3OCC3CCCO3)n[nH]2)c1` (stereo not drawn) reads 6.36% (inactive).
Turning to `COc1ccc2c(Cl)c(-c3nnco3)sc2c1`, the inhibition is 0.91% (inactive).
The result for `CCCc1nc(SCC(=O)Nc2ccc(S(=O)(=O)N(C)C)cc2)c2ccccc2n1` reads 11.4% (active); that for `O=C(Oc1ccccc1)Oc1ccc2c(c1)oc(=O)c1ccccc12`, -2.43% (inactive).
The result for `COc1cc(-n2c(=S)[nH]c3ccc(C)cc3c2=O)c(Cl)cc1Cl` reads -3.19% (inactive).
The result for `CC(=O)N1CCCc2cc(S(=O)(=O)N3CCCC(C(=O)NCc4ccc(Cl)cc4)C3)ccc21` (stereo not drawn) reads 4.27% (inactive); that for `Cc1ccc(CSc2ccc(S(=O)(=O)N3CCCCC3)cn2)cc1`, -3.1% (inactive).
As for `CCC(C)(O)C(=O)OC1C(=O)OC2CC3C(C)=CC(=O)C(O)C3(C)C3C4(O)OCC23C1C(C)C4O` (stereo not drawn), the inhibition is 31.5% (active).
To `O=C1CCCC2=C1C(c1cccs1)n1nc(SCc3ccccc3)nc1N2` (stereo not drawn) belongs -3.22% (inactive); to `CN(C)CCNC(=O)c1ccc(Cl)c2cc3ccccc3nc12`, 62.4% (active); to `O=C(Cc1ccccc1)Nc1cccc(NC(=O)c2ccccc2)c1`, -4% (inactive).
The result for `CC(=O)c1sc2nc(SCC(=O)N3CCCCC3)[nH]c(=O)c2c1C` reads -4.99% (inactive); that for `O=c1[nH]cccc1-c1nc2ccccc2n1Cc1ccc(Cl)cc1`, 18% (active).
To `Cc1ccc(Oc2cnn(-c3ccccc3)c(=O)c2Br)cc1` belongs -5.84% (inactive).
For the molecule `COC(=O)CSc1nc(C2CC2)nc2ccccc12`, the inhibition is 2.09% (inactive).
In the case of `Cc1ccc(CNC(=O)Nc2nnc([C@H]3C[C@H](O)[C@@H](CO)O3)s2)cc1`, the inhibition is -1.07% (inactive).
To `Fc1ccc2[nH]c3c(N4CCSCC4)ncnc3c2c1` belongs 49.1% (active); to `NC(=O)C1CCN(Cc2nc3c(Br)cc(Br)cc3c(=O)[nH]2)CC1`, -0.26% (inactive); to `O=C(c1ccc(F)cc1)c1cn(Cc2ccc(F)cc2)c2cc3c(cc2c1=O)OCCO3`, 0.17% (inactive).
Consider `N#Cc1ccc(OCC(=O)Nc2nc(-c3ccccn3)cs2)cc1`, for which the inhibition was 6.29% (inactive).
To `Cc1ccnc(NC(=O)C2CCN(S(=O)(=O)c3c(C)c(C)cc(C)c3C)CC2)c1` belongs -5.26% (inactive).
For the molecule `CC(=O)N1CCCc2cc(S(=O)(=O)N3CCCC(C(=O)N4CCN(c5cccc(Cl)c5)CC4)C3)ccc21` (stereo not drawn), the inhibition was 24.1% (active).
To `CC1(C)Cc2ccccc2-c2[nH]c(=S)[nH]c(=O)c21` belongs 0.24% (inactive).
To `CCCOc1ccc(C2C(C(=O)c3ccc(C)o3)=C(O)C(=O)N2CCCn2ccnc2)cc1` (stereo not drawn) belongs -8.43% (inactive); to `COC(=O)Cc1[nH]n(-c2nc3ccccc3s2)c(=O)c1C(C)=Nc1ccc(OC)cc1`, -5.36% (inactive); to `Cc1cccc(NC(=O)c2nc(S(=O)(=O)Cc3ccccc3)ncc2Cl)c1`, 88.2% (active).
To `Cc1cc2ccccc2n1CCNC(=O)COc1ccc2ccccc2c1` belongs 3.16% (inactive); to `CO[C@H]([C@H](C)/C=C/N(C)C=O)[C@@H](C)C(=O)CC[C@H](C)[C@H](O)[C@H](C)[C@H]1OC(=O)/C=C/C(C)=C/[C@H](O)[C@H](OC)C[C@@H]2C=CC[C@@H](C[C@H](OC)[C@@]3(CO3)[C@@H](OC)C[C@@H](OC)[C@@H]1C)O2`, 22.6% (active).
Consider `CCOC(=O)c1c(-c2ccccc2)oc2cc(Br)c(O)cc12`, for which the inhibition was -6.88% (inactive).
To `CC(=O)N1c2ccc(S(=O)(=O)N3CCCC(C(=O)Nc4cccc(F)c4)C3)cc2CC1C` (stereo not drawn) belongs 10.8% (active).
On to `O=C(Nc1ccc(C2CC2(Cl)Cl)cc1)c1cccc([N+](=O)[O-])c1` (stereo not drawn), for which the inhibition was 22.1% (active).
To `COc1ccc(NC(=O)COC(=O)CNC(=O)C2CCCCC2)cc1` belongs -1.65% (inactive); to `Cn1c(=S)sc2ccc3ccccc3c21`, -9.96% (inactive).
To `Cc1ccc(NC(=O)c2sc3nc(N)c(C#N)cc3c2N)cc1` belongs 14.7% (active); to `O=C(Nc1ccc(N2CCN(C(=O)c3ccccc3)CC2)c(Cl)c1)c1cccnc1`, 10.4% (active); to `N#Cc1c(-c2cccs2)nc(SCC(=O)c2ccc(Br)cc2)[nH]c1=O`, -2.36% (inactive).
The result for `Cc1[nH]n(-c2ccccc2)c(=O)c1/C=N/NC(=O)c1ccoc1C` reads 21.3% (active); that for `CCOC(=O)c1c(C)[nH]c(=S)c(C#N)c1-c1ccccc1`, -0.71% (inactive); that for `Cc1nc(/N=C(\N)NC(=O)NC2CCCCC2)nc2ccccc12`, 13.3% (active).
`CCc1c(C)nc2cc(-c3cccs3)[nH]n2c1=O`: the inhibition is -5.48% (inactive).
To `O=C(/C=C/c1ccc([N+](=O)[O-])o1)NNC(=O)c1ccc(F)cc1` belongs 81% (active); to `C=CCNC(=O)CSc1nc2scc(-c3ccco3)c2c(=O)n1CC=C`, -1.71% (inactive); to `CCCCC(=O)NC(c1ccc(OC)c(OC)c1)c1ccc2cccnc2c1O` (stereo not drawn), 34.6% (active).
For the molecule `Cc1cccc(CS(=O)(=O)c2ncc(Cl)c(C(=O)Nc3ccc(F)cc3)n2)c1`, the inhibition was 97.1% (active).
To `O=C(COC(=O)c1ccccc1SCC(=O)NC1CCCCC1)NC1CCCCC1` belongs -4.15% (inactive); to `CCCCCCCCn1c2c(c(=N)c3c1CCC3)CCCC2`, 27.8% (active).
To `COc1cccc2sc3cc(NCC[C@@H]4CCCN4C)ccc3c(=O)c12` belongs 3.87% (inactive); to `Cc1ccsc1C(=O)OCC(=O)Nc1cccc(F)c1`, -2.87% (inactive); to `CCc1nc(SCC(=O)NNC(=O)c2ccc(C)cc2)c2ccccc2n1`, -9.92% (inactive).
To `COc1ccc(C(=O)Nc2nc(-c3ccc(S(=O)(=O)N4CCOCC4)cc3)cs2)cc1` belongs 24.7% (active).
As for `N#C/C=C1\Sc2ccccc2C(=O)N1CC(=O)N1CCN(S(=O)(=O)c2ccccc2)CC1`, the inhibition is -0.34% (inactive).
The result for `CCCCNc1c(-c2cccc(Sc3ccc(OC)cc3)c2)nc2ccccn12` reads 17.3% (active).
To `COc1ccc(S(=O)(=O)N2CCOCC2)cc1NC(=O)CSc1ncnc2ccccc12` belongs -10% (inactive); to `FC(F)(F)c1cccc(NC(=S)OC2CCC23CCC(c2ccccc2)CC3)c1` (stereo not drawn), 6.03% (inactive).
To `O=C(Nc1cccn(Cc2ccccc2Cl)c1=O)NC1CCCCC1` belongs -0.08% (inactive); to `CCCCCCCCCCCCn1ccc(=N)cc1`, 33.6% (active).
Consider `O=C(CC(O)(C(F)(F)F)C(F)(F)F)Nc1ccc(Cl)c(Cl)c1`, for which the inhibition is 59.4% (active).
The result for `Cc1sc2ncnc(SCC(=O)Nc3ccc(CN4CCCC4)cc3)c2c1C` reads 4.39% (inactive).
